Inhibition data for seven compounds are collected here from ChEMBL document CHEMBL1961873, “Compounds: GSK PKIS; Assays: Nanosyn kinase panel” (2012).

The structures appear in SMILES notation.

What is called inhibition is the relative decrease from the control value, in per cent.

The target of assay [1] is Rho-associated protein kinase 1 (Homo sapiens) (UniProt Q13464). The conditions noted are these: at 1 µM.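 Further: reported values are mean percent inhibition of ROCK1.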
Assay [2] has as its target Rho-associated protein kinase 2 (Homo sapiens) (UniProt O75116). The conditions noted are these: at 0.1 µM.
Assay [3] shares this target. The conditions noted are these: at 1 µM.
For assay [4], the target named is Ribosomal protein S6 kinase alpha-1 (Homo sapiens) (UniProt Q15418). The conditions noted are these: at 0.1 µM.
Sequence of Ribosomal protein S6 kinase alpha-1 (Homo sapiens) (Q15418 whole entry): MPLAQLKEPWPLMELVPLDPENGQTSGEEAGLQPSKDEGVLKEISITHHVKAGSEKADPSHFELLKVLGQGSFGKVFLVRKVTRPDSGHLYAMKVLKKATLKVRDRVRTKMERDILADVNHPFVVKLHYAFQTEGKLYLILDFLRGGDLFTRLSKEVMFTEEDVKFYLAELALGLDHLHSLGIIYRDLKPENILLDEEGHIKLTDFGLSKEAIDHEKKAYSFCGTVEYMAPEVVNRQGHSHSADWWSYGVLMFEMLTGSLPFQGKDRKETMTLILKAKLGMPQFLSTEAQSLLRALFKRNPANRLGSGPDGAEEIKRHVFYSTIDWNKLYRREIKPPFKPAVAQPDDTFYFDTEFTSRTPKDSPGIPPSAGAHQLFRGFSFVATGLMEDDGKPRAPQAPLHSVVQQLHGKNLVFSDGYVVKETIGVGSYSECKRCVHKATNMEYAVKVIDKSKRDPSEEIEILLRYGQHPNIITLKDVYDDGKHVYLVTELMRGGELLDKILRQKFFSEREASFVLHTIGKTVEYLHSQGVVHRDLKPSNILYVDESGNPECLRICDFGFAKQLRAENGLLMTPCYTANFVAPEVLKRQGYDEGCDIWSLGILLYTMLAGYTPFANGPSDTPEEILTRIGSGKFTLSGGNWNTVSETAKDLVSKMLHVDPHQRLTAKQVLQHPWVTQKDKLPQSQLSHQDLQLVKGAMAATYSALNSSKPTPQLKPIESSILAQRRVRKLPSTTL
For assay [5] the target is unchanged. As to conditions: at 1 µM.
Assay [6] concerns the target Ribosomal protein S6 kinase alpha-3 (Homo sapiens) (UniProt P51812). The conditions noted are these: at 0.1 µM.
Assay [7] shares this target. As to conditions: at 1 µM.
Assay [8] concerns the target Ribosomal protein S6 kinase alpha-2 (Homo sapiens) (UniProt Q15349). As to conditions: at 0.1 µM.
The target is the same in assay [9]. The conditions noted are these: at 1 µM.
The target of assay [10] is Ribosomal protein S6 kinase alpha-6 (Homo sapiens) (UniProt Q9UK32). As to conditions: at 0.1 µM.
Sequence of Ribosomal protein S6 kinase alpha-6 (Homo sapiens) (Q9UK32 whole entry): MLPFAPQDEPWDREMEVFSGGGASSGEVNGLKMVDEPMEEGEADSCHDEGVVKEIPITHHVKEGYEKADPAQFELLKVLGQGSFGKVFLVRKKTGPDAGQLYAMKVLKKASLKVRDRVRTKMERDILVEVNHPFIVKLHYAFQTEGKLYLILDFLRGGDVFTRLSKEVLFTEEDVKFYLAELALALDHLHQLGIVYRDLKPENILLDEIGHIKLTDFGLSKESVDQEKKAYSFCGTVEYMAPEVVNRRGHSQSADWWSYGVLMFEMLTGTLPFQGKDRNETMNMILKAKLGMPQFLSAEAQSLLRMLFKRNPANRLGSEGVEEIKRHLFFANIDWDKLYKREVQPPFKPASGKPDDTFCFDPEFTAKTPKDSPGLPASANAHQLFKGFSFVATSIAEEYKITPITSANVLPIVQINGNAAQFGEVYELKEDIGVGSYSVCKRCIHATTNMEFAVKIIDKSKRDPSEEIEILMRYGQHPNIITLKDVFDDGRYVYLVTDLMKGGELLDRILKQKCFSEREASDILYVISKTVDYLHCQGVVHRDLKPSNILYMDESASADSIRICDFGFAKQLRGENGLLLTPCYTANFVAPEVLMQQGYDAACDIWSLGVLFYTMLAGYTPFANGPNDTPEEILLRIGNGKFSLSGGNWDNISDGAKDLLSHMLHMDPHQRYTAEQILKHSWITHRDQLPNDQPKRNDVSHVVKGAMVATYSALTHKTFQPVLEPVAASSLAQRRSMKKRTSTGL
The target is the same in assay [11]. The conditions noted are these: at 1 µM.
For assay [12], the target named is T1, Serine/threonine-protein kinase Sgk1 (Homo sapiens) (UniProt O00141).
T1 sequence (whole entry): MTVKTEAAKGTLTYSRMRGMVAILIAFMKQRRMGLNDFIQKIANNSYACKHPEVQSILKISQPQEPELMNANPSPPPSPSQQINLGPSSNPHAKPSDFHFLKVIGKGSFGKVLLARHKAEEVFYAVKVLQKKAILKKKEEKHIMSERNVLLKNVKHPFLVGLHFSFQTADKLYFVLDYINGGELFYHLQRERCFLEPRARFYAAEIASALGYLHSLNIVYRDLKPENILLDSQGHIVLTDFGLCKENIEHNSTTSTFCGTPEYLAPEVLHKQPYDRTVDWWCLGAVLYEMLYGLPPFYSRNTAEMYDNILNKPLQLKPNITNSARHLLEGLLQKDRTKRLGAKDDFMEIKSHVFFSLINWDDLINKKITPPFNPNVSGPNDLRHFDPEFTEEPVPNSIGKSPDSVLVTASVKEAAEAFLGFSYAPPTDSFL
As to conditions: at 0.1 µM.

In assay [13] the target is T1, Serine/threonine-protein kinase Sgk1 (Homo sapiens). As to conditions: at 1 µM.
Assay [14] deals with T2, Serine/threonine-protein kinase Sgk2 (Homo sapiens) (UniProt Q9HBY8).
T2 sequence (whole entry): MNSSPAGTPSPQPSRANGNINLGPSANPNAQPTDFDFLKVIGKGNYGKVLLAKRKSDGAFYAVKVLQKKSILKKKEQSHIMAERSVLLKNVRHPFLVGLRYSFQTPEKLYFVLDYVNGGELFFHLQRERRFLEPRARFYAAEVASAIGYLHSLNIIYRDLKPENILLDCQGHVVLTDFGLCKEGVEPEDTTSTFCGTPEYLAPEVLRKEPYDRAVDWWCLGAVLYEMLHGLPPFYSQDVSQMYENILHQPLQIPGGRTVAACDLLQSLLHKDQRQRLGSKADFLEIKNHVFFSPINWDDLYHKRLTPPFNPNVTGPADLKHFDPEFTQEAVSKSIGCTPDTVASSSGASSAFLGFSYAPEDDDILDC
The conditions noted are these: at 0.1 µM.

The target in assay [15] is T2, Serine/threonine-protein kinase Sgk2 (Homo sapiens). The conditions noted are these: at 1 µM.
Assay [16] addresses T3, Serine/threonine-protein kinase Sgk3 (Homo sapiens) (UniProt Q96BR1).
T3 sequence (whole entry): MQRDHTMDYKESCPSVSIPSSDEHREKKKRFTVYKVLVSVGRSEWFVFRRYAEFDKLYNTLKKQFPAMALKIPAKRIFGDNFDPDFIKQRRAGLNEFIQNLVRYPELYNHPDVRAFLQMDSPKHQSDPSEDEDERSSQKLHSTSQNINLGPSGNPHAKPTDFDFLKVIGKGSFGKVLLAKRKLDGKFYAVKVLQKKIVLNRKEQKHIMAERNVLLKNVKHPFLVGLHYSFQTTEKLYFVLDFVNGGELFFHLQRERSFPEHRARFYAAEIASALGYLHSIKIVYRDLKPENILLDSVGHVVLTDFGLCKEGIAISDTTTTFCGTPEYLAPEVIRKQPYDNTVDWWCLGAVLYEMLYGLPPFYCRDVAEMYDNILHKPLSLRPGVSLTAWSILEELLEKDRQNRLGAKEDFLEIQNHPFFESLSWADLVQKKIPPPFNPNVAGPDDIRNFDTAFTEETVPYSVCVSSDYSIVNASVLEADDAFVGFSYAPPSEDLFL
The conditions noted are these: at 0.1 µM.

The target of assay [17] is T3, Serine/threonine-protein kinase Sgk3 (Homo sapiens). As to conditions: at 1 µM.
Assay [18] deals with 5'-AMP-activated protein kinase catalytic subunit alpha-1 (Homo sapiens) (UniProt Q13131). The conditions noted are these: at 0.1 µM.
Sequence of 5'-AMP-activated protein kinase catalytic subunit alpha-1 (Homo sapiens) (Q13131 whole entry, looked up): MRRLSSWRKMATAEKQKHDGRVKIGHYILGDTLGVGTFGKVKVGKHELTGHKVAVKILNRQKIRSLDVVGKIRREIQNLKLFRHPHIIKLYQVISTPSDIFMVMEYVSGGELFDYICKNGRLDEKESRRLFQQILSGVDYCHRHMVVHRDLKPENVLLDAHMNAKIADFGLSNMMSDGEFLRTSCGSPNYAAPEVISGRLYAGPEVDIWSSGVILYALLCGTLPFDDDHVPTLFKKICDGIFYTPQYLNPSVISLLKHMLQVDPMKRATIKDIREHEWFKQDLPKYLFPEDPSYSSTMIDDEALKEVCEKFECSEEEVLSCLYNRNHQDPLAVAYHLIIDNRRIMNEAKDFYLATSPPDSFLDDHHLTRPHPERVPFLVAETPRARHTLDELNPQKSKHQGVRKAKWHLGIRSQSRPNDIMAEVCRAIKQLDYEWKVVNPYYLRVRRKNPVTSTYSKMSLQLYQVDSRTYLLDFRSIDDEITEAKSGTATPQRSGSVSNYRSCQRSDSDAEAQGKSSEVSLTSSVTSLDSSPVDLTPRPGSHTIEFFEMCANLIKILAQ
Assay [19] shares this target. As to conditions: at 1 µM.
Assay [20] has as its target 5'-AMP-activated protein kinase catalytic subunit alpha-2 (Homo sapiens) (UniProt P54646). As to conditions: at 0.1 µM.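 Further: mean inhibition measured on the AMPK complex of alpha2, beta1 and gamma1 subunits.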

Sequence of Rho-associated protein kinase 1 (Homo sapiens) (Q13464 2-1354 limits assumed): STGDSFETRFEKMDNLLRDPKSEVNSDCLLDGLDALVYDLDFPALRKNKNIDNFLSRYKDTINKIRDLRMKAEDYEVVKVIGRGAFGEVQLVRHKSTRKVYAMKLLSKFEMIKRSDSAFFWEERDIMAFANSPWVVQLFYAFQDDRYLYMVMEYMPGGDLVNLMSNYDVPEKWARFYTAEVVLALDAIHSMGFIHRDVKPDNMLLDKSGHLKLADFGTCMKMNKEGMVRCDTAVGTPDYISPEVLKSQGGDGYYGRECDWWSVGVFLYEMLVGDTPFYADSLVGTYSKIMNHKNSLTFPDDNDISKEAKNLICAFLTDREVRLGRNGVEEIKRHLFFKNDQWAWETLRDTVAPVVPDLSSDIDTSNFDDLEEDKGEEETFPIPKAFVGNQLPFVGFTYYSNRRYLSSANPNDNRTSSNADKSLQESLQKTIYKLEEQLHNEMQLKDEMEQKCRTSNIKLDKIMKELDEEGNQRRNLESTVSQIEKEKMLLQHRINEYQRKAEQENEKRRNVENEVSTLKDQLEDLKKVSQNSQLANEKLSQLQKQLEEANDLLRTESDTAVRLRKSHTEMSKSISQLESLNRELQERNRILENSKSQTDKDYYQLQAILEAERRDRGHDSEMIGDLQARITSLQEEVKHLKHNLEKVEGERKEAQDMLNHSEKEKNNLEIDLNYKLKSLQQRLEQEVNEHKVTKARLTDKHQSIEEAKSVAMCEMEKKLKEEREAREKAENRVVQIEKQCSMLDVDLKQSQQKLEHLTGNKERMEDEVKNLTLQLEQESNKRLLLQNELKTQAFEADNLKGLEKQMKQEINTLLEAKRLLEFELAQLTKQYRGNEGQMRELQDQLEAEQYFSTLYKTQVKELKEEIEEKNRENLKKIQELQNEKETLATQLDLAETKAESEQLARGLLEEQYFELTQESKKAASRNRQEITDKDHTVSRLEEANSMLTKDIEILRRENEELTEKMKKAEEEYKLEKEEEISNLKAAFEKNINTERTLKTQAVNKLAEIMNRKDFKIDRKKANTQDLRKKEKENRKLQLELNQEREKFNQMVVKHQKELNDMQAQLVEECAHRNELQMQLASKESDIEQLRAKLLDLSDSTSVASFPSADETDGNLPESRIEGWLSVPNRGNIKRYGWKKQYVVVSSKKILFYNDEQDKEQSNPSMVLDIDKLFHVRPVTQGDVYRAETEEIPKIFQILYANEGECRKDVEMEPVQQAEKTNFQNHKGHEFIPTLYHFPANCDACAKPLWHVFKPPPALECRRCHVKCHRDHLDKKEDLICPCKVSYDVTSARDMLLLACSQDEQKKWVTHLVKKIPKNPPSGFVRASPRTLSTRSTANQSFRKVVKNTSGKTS
Sequence of Ribosomal protein S6 kinase alpha-3 (Homo sapiens) (P51812 whole entry): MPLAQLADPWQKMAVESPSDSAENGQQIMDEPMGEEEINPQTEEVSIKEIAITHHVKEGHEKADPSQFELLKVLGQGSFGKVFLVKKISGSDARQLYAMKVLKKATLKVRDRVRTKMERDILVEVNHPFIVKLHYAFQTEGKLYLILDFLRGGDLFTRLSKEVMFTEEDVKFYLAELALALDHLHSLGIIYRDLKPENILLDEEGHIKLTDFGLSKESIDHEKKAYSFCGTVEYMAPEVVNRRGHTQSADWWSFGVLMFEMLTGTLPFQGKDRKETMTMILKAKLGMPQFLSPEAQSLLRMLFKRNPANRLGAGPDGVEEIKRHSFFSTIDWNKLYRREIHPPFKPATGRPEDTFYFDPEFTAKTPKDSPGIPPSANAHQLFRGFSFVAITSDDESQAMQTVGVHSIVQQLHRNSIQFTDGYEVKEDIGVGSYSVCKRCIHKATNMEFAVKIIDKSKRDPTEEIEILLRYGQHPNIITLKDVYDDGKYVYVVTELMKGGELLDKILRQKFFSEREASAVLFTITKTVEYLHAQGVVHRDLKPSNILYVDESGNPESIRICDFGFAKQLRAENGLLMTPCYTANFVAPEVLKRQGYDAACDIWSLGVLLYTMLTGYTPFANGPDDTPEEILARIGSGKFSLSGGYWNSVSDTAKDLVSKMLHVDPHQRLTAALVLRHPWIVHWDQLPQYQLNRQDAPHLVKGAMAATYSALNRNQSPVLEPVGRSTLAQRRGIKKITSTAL
Sequence of 5'-AMP-activated protein kinase catalytic subunit alpha-2 (Homo sapiens) (P54646 whole entry, looked up): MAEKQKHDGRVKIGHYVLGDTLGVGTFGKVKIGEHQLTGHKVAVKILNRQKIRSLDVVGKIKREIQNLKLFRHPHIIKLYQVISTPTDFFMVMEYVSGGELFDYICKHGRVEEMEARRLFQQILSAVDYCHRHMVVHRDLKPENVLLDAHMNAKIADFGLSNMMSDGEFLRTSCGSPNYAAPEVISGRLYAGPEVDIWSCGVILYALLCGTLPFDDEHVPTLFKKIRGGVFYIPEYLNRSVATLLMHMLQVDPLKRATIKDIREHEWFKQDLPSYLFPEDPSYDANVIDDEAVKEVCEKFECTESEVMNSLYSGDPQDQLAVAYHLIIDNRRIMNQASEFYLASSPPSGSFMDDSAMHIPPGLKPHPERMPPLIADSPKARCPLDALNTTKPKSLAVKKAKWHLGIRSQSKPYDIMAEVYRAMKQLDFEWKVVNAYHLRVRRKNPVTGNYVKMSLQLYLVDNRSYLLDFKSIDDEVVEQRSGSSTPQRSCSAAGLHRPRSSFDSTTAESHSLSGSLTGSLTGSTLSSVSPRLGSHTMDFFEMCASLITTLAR

As for `COc1cccc(-n2cnc3c(N/N=C/c4ccncc4)ncnc32)c1`, the inhibition in assay [1] worked out at 1.07%; in assay [2], 3.27%; in [3], 6.91%; in [4], 2.62%; in assay [5], 4.66%; in assay [6], 2.12%. Also, the inhibition in [7] was 4.76%; in assay [8] it was -0.37%; in [9], 0.82%; in assay [10] it was -0.06%; in assay [11] it was 1.9%; in assay [12] it was 1.3%. Besides, the inhibition was determined as 4.05% in assay [13]; 1.67% in assay [14]; 2.41% in assay [15]; 3.19% in assay [16]; 3.83% in [17]; 1.05% in assay [18]. The inhibition is 3.79% in assay [19] and -1.1% in assay [20].

In the case of `COc1ccc(C2=C(N3CCc4ccccc43)C(=O)NC2=O)cc1`, the inhibition in assay [1] was determined as 1.57%; in assay [2], 2.97%; in assay [3], 3.17%; in assay [4], 2.46%; in assay [5], 4.09%; in assay [6] it was 0.95%. Besides, the inhibition in assay [7] turned out to be 1.69%; in assay [8], 2.16%; in [9] it was 3.86%; in [10] it was 2.62%; in assay [11], 4.12%; in assay [12], 5.57%. The inhibition in [13] was 2.06%; in assay [14] it was -2.15%; in assay [15] it was -5.83%; in assay [16] it was 4.38%; in assay [17], 1.94%; in assay [18], 4.29%. Moreover, the values for the inhibition in assay [19] and in [20] were 5.67% and 1.73%, respectively.

Consider `COc1cc(Nc2ncc(-c3ccccc3)o2)cc(OC)c1OC`, for which the inhibition in [1] was 1.85%; in assay [2] it was -0.74%; in assay [3] it was 3.74%; in assay [4] it was 0.23%; in [5], 3.07%; in assay [6], 0.02%. The inhibition was 2.83% in [7]; 0.65% in assay [8]; 6.88% in [9]; 0.47% in assay [10]; 6.6% in assay [11]; 1.24% in assay [12]. The inhibition in [13] is 5.44%; in assay [14], 3.15%; in [15] it was 1.18%; in [16], 0.24%; in assay [17], 0.29%; in assay [18], 0.26%. The values for the inhibition in assay [19] and in assay [20] were 9.16% and 5%, respectively.

Consider `COc1cc(Nc2ncc3c(C)nc(-c4cccc(C(F)(F)F)c4)n3n2)cc(OC)c1OC`, for which the inhibition in assay [1] is 2.39%; in assay [2], 2.6%; in assay [3], 8.14%; in [4] it was 5.19%; in [5] it was 26.7%; in assay [6] it was 5.91%. For the same compound, the inhibition amounted to 31.8% in assay [7]; 7.09% in assay [8]; 37.1% in [9]; 5.57% in assay [10]; 29.1% in [11]; 3.85% in assay [12]. Also, the inhibition in [13] was 8.66%; in [14], -1.55%; in assay [15], 6.37%; in assay [16], 5.08%; in [17] it was 8.49%; in assay [18] it was 6.54%. Besides, the values for the inhibition in assay [19] and in assay [20] were 39.2% and 5.38%, respectively.

As for `CCC(=O)Nc1ccc(C)c(-c2ccc(C(=O)NCC3CC3)cc2)c1`, the inhibition in assay [1] was 4.2%; in assay [2], 2.63%; in assay [3], 3.64%; in assay [4] it was 0.56%; in assay [5], 0.53%; in assay [6], 0.82%. Further, the inhibition in [7] came out at 0.79%; in assay [8], 1.75%; in assay [9], 2.09%; in [10], 0.01%; in assay [11] it was 1.25%; in assay [12], 1.88%. Moreover, the inhibition in assay [13] was determined as 2.02%; in assay [14], 1.32%; in assay [15], 0.49%; in assay [16], 2.14%; in assay [17], 2.43%; in assay [18], 1.31%. Besides, the results for the inhibition in [19] and in [20] were 2.54% and 4.95%, respectively.

For `c1ccc(-c2n[nH]cc2-c2ccnc(-c3ccc(OCCN4CCOCC4)cc3)c2)nc1`, the inhibition in assay [1] was 2.14%; in [2], -0.2%; in assay [3] it was -1.4%; in [4] it was 0.42%; in [5] it was -1.3%; in [6], 0.55%. Besides, the inhibition is 0.57% in assay [7]; -0.89% in assay [8]; -0.56% in [9]; -0.33% in [10]; -0.39% in [11]; 5.23% in [12]. Also, the inhibition in assay [13] is 3.03%; in [14], 3.23%; in assay [15] it was -0.68%; in assay [16], 3.83%; in assay [17] it was 4.03%; in assay [18] it was 0.65%. The inhibition is -0.75% in [19] and 6.57% in assay [20].

On to `NS(=O)(=O)c1ccc(Nc2cc(-c3ccc(O)c(F)c3)n[nH]2)cc1`, for which the inhibition in assay [1] was 1.73%; in assay [2], -1.97%; in assay [3], 3.32%; in assay [4] it was 4.13%; in assay [5], 32.6%; in assay [6], 13.1%. Moreover, the inhibition was 56.4% in assay [7]; 16.5% in assay [8]; 63.5% in assay [9]; 13.4% in assay [10]; 59.5% in [11]; -0.99% in [12]. Moreover, the inhibition was 3.11% in assay [13]; -0.41% in assay [14]; 3.07% in assay [15]; 0.2% in assay [16]; -0.29% in assay [17]; 0.53% in assay [18]. The inhibition stood at 15.2% in assay [19] and 0.54% in [20].
